{"source": "PubChem BioAssay (NCI)", "note": "Compounds without any hit were thinned out: in the full panel of roughly 83,000, 20% have a hit.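 Note: values are percent growth. 100 is the growth of untreated cells, values between 100 and 0 indicate rising inhibition; between -100 and 0 indicates cell death.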 Activity calls are given as the source filed them."}
{"tested_on": "EKVX NSCLC", "experiment": "NCI-60 one-dose screen, 48 h (100 = growth as untreated, 0 = no growth, -100 = all killed)", "settings": "10 µM unless noted", "procedure": "Growth inhibition of the EKVX human Non-Small Cell Lung tumor cell line is measured as a screen for anti-cancer activity. Cells are grown in 96 well plates and exposed to the test compound for 48 hours. Compounds are tested at a single concentration, which is 10^-5 M for most compounds. The reported endpoint is percent growth (GI% or GIPRCNT), where numbers from 0 - 100% represent growth inhibition, and numbers from -100% - 0 represent cell death. For example, a value of 40 represents 60% growth inhibition. A value of 0 means no net growth occurred over the course of the experiment. A value of -40 indicates 40% of cells at the beginning of the experiment died by the end of the experiment. A value of -100 means all cells are dead at the end of the experiment.\nNCI-60 Human Tumor Cell Lines Screen was performed using the standard one-dose NCI protocol, which is described in more detail at https://dtp.cancer.gov/discovery_development/nci-60/default.htm.\nCompounds with GIPRCNT values below 10 were considered active. Activity score was based on GIPRCNT using the following formula: […]\nScore is 0 for GIPRCNT values of 100 or above, 50 for GIPRCNT values of 0, and 100 for GIPRCNT values of -100."}
{"smiles": "c1ccc(CN2C(c3ccccc3)=Nc3ccccc3C2c2c[nH]c3ccccc23)cc1", "note": "(stereo not given)", "growth": "37.3% (inactive)"}
{"smiles": "Cn1cc(-c2csc(-c3cn(CCNC(=O)OC(C)(C)C)c4ccc(F)cc34)n2)c2cccnc21", "growth": "55.9% (inactive)"}
{"smiles": "C(=C\\c1c[nH]c2ccccc12)/c1ccc2ccccc2n1", "growth": "70.8% (inactive)"}
{"smiles": "O=C1c2ccccc2NC(c2cn(-c3ccccc3)nc2-c2cccs2)N1Cc1ccccc1", "note": "(stereo not given)", "growth": "72.1% (inactive)"}
{"smiles": "COc1cc(-c2cc3ncccc3c3nc(N)c4cccnc4c23)cc(OC)c1OC", "growth": "27.1% (inactive)"}
{"smiles": "Cc1ccccc1-c1nc(C(Cl)Cl)nc2cc(-c3ccccc3)nn12", "growth": "57.8% (inactive)"}
{"smiles": "COC(=O)C(Cc1ccccc1)n1cc(COc2nc(Cl)nc(Nc3ccc(Cl)cc3)n2)nn1", "note": "(stereo not given)", "growth": "95.4% (inactive)"}
{"smiles": "COc1cnc2c(c1)C(=O)c1c-2n(CCCNC2=NCCS2)c(=O)c2cc([N+](=O)[O-])ccc12", "growth": "11.3% (inactive)"}
{"smiles": "Cc1cccc(C)c1NCc1nc(-c2ccccc2)n[nH]1", "growth": "95% (inactive)"}
{"smiles": "COc1ccc(C2C(C#N)=C(N)Oc3c2sc2c(F)cccc32)cc1", "note": "(stereo not given)", "growth": "50.3% (inactive)"}
{"smiles": "CN(C)c1cccc2[nH]c(-c3[nH]ncc3Nc3ccnc(N)n3)nc12", "growth": "-17% (active)"}
{"smiles": "C=C(C)[C@@H]1CC[C@]2(C(=O)N3CCN(C)CC3)CC[C@]3(C)[C@H](CC[C@@H]4[C@@]5(C)C/C(=C/c6ccc(C(F)(F)F)cc6)C(=O)C(C)(C)[C@@H]5CC[C@]43C)[C@@H]12", "growth": "87.7% (inactive)"}
{"smiles": "O=C1CCC/C=C\\C[C@H]2C=C(Cl)C(=O)/C2=C/C[C@H](CCCCC(F)(F)F)OC(=O)CCC/C=C\\C[C@H]2C=C(Cl)C(=O)/C2=C/C[C@H](CCCCC(F)(F)F)O1", "growth": "13.3% [7.5 µM] (inactive)"}
{"smiles": "Brc1ccc2[nH]cc(-c3nc(-c4c[nH]c5ncccc45)cs3)c2c1", "growth": "43.9% (inactive)"}
{"smiles": "Clc1ccccc1-c1nc(Nc2nc3ccccc3s2)nc(C(Cl)(Cl)Cl)n1", "growth": "54% (inactive)"}
{"smiles": "N#Cc1cnc2cc(OC[C@@H](O)CO)c(NC(=O)C3CCCC3)cc2c1Nc1ccc(OCc2cccc(F)c2)c(Cl)c1", "growth": "-36.8% (active)"}
{"smiles": "CC(=O)O[C@H]1CC[C@@]2(C)[C@@H](CC[C@@H]3[C@@H]2CC(=O)[C@@]2(C)[C@H]3C[C@@H](C3CCCC3=O)[C@@H]2C(C)=O)C1", "note": "(stereo not given in full)", "growth": "116% (inactive)"}
{"smiles": "CN(CSc1ccc(Cl)cc1)c1ccc(CSc2ccc(Cl)cc2)cc1", "growth": "86.8% (inactive)"}
{"smiles": "COc1ccc2c(c1)C(Br)=C(CCO)C2c1ccccc1", "note": "(stereo not given)", "growth": "75.8% (inactive)"}
{"smiles": "C=COCCCCCCCCCCCCCCCCCC", "growth": "118% (inactive)"}
{"smiles": "COc1ccc(/C=C(\\C#N)c2cc3ccccc3n2S(C)(=O)=O)cc1", "growth": "85.9% (inactive)"}
{"smiles": "CCCCC[C@H]1C/C=C2/C(=O)C(Cl)=C[C@@H]2C/C=C\\CCCC(=O)O[C@@H](CCCCC)C/C=C2/C(=O)C(Cl)=C[C@@H]2C/C=C\\CCCC(=O)O1", "growth": "5.48% (active)"}
{"smiles": "O=C(N/N=C\\c1ccccc1O)C1CC1", "growth": "109% (inactive)"}
{"smiles": "Clc1cc(Cl)cc(Nc2ccc3c(OCCCN4CCOCC4)cccc3n2)c1", "growth": "62.2% (inactive)"}
{"smiles": "Nc1ccc(Cl)cn1", "growth": "97.4% (inactive)"}
{"smiles": "O=c1[nH]ncc(Br)c1Br", "growth": "78.8% (inactive)"}
{"smiles": "CCCCCCCC(=O)SCC/C=C/[C@@H]1CC(=O)NCc2cccc(n2)CN(Cc2ccc3ccccc3c2)CC(=O)N[C@@H](C(C)C)C(=O)O1", "growth": "53.9% (inactive)"}
{"smiles": "Cc1cc(N=O)cc(C(C)(C)C)c1O", "growth": "95.4% (inactive)"}
{"smiles": "c1cnc2[nH]cc(-c3csc(-c4cn(CCCN5CCCCC5)c5ccccc45)n3)c2c1", "growth": "65.8% (inactive)"}
{"smiles": "CCOC(=O)N1CCN(CCCCOc2ccc(C(C)(C)CC)cc2)CC1", "growth": "99.1% (inactive)"}
{"smiles": "NC1=NN=C2N(N)C(=O)c3cnn(-c4ccccc4)c3N2c2nc(-c3ccccc3)cc(-c3ccccc3)c21", "growth": "96.7% (inactive)"}
{"smiles": "O=c1[nH]c(=S)[nH]c2nc[nH]c12", "growth": "97.2% (inactive)"}
{"smiles": "C=C(C)[C@@H]1CC[C@]2(C(=O)NNC(=O)c3cccnc3)CC[C@]3(C)[C@H](CC[C@@H]4[C@@]5(C)CCCNC(C)(C)[C@@H]5CC[C@]43C)[C@@H]12", "growth": "94.3% (inactive)"}
{"smiles": "C/C(=N\\NC(=O)C(C)SC(C)C(=O)N/N=C(\\C)c1cccnc1)c1cccnc1", "note": "(stereo not given)", "growth": "100% (inactive)"}
{"smiles": "C=C(C)[C@@H]1CC[C@]2(C=O)CC[C@]3(C)[C@H](CC[C@@H]4[C@@]5(C)C/C(=C/c6cccnc6)C(=O)C(C)(C)[C@@H]5CC[C@]43C)[C@@H]12", "growth": "88.5% (inactive)"}
{"smiles": "COC(=O)CNc1nc(N(C)O)nc(N(C)O)n1", "growth": "48.2% (inactive)"}
{"smiles": "Cc1ccc(NC2CC(=O)N(c3c(C)cc(C)cc3C)C2=O)c(C)c1", "note": "(stereo not given)", "growth": "95.3% (inactive)"}
{"smiles": "COc1cccc(-c2nn(-c3ccccc3)cc2-c2ccnc(NCCNS(=O)(=O)c3ccc(Cl)cc3)c2)c1", "growth": "32.1% (inactive)"}
{"smiles": "O=C1CN(c2ccccc2)C(=O)C1C(=O)Nc1ccc(Cl)c(Cl)c1", "note": "(stereo not given)", "growth": "47.4% [100 µM] (inactive)"}
{"smiles": "O=C1c2ccccc2NC(c2cn(-c3ccccc3)nc2-c2cccnc2)N1Cc1ccccc1", "note": "(stereo not given)", "growth": "81.3% (inactive)"}
